The source of these data is PubChem BioAssay (NCI).

Compounds without any hit were thinned out: in the full panel of roughly 83,000, 20% have a hit.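 Negative percent growth values reflect cell death: -40 means 40% of the cells present at the start died, and -100 means all died.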 Unmarked numbers belong to inactive results. Calls of active or inactive are those of the source. Rule for the calls: active = growth percent below 10; inactive = the rest.

Some test systems named below: MOLT-4 leukemia; SR leukemia; RPMI-8226 leukemia; OVCAR-8 ovarian; OVCAR-5 ovarian; OVCAR-4 ovarian; SK-OV-3 ovarian; IGROV1 ovarian; OVCAR-3 ovarian; HS 578T breast; NCI/ADR-RES ovarian; T-47D breast; BT-549 breast; MDA-MB-435 melanoma; SW-620 colon; MCF7 breast; HCT-116 colon; HCC-2998 colon; KM12 colon.
Holding throughout (test): NCI-60 one-dose screen, 48 h (100 = growth as untreated, 0 = no growth, -100 = all killed)
Holding throughout (details): 10 µM unless noted

Turning to `CN[C@]1(c2ccccc2Cl)CCCC[C@H]1NCCCN1CCN(C)CC1`, the growth is 98.8% in the experiment with MOLT-4 leukemia; 111% with SR leukemia; 97.3% with RPMI-8226 leukemia; 97.2% in the experiment with OVCAR-8 ovarian; 104% in the experiment with OVCAR-5 ovarian; 101% in the experiment with OVCAR-4 ovarian. The growth is 105% with SK-OV-3 ovarian; 103% in the experiment on IGROV1 ovarian; 102% in the experiment on OVCAR-3 ovarian; 94.1% in the experiment on HS 578T breast; 101% with NCI/ADR-RES ovarian; 103% with T-47D breast. In addition, the growth is 102% with BT-549 breast; 103% in the experiment with MDA-MB-435 melanoma; 99.4% in the experiment with SW-620 colon; 102% in the experiment on MCF7 breast; 97.8% in the experiment on HCT-116 colon; 99.5% in the experiment on HCC-2998 colon. Also, the growth in the experiment with KM12 colon is 101%.

On to `C[C@]12CC[C@H]3[C@@H](C[C@@H]4SC(Nc5ccccc5)=N[C@@]45CC(O)CC[C@]35C)[C@@H]1CCC2O` (some centres not stated), for which the growth in the experiment on MOLT-4 leukemia is 6.79% (active); with SR leukemia, 8.06% (active); in the experiment with RPMI-8226 leukemia, -32.3% (active); in the experiment on OVCAR-8 ovarian, -8.95% (active); with OVCAR-5 ovarian, 92.2%; in the experiment with OVCAR-4 ovarian, 64.1%. Also, the growth in the experiment on SK-OV-3 ovarian was 89.6%; in the experiment on IGROV1 ovarian, 11.2%; with OVCAR-3 ovarian it was -31.6% (active); with HS 578T breast, 3.65% (active); in the experiment on NCI/ADR-RES ovarian, 36.3%; with T-47D breast, 16.3%. The growth in the experiment on BT-549 breast is 19.2%; with MDA-MB-435 melanoma it was 3.47% (active); in the experiment with SW-620 colon, -19.4% (active); in the experiment with MCF7 breast, 29.2%; in the experiment on HCT-116 colon, -81.5% (active); in the experiment on HCC-2998 colon, 98.2%. Also, the growth in the experiment with KM12 colon is 15.6%.

As to `C[C@]12CC[C@H]3[C@@H](CC[C@]4(O)C[C@@H](O[C@@H]5O[C@H](CO)[C@@H](O[C@@H]6OC[C@@H](O)[C@H](O)[C@H]6O)[C@H](O)[C@H]5O)CC[C@]34C=O)[C@@]1(O)CC[C@@H]2C1=CC(=O)OC1`, the growth was -36.3% (active) with MOLT-4 leukemia; -31.7% (active) in the experiment on SR leukemia; 10% in the experiment with RPMI-8226 leukemia; 2.06% (active) in the experiment with OVCAR-8 ovarian; 31.1% in the experiment with OVCAR-5 ovarian; 2.78% (active) in the experiment on OVCAR-4 ovarian. The growth was -3.1% (active) with SK-OV-3 ovarian; 18.6% in the experiment on IGROV1 ovarian; -34.5% (active) with OVCAR-3 ovarian; 8.83% (active) in the experiment with HS 578T breast; -66.3% (active) in the experiment with NCI/ADR-RES ovarian; 2.52% (active) in the experiment on T-47D breast. The growth in the experiment with BT-549 breast was 5.05% (active); in the experiment with MDA-MB-435 melanoma, 16.9%; in the experiment with SW-620 colon it was 8.41% (active); in the experiment with MCF7 breast, 3.61% (active); in the experiment on HCT-116 colon it was 5.35% (active); with HCC-2998 colon, 38.8%. Moreover, the growth with KM12 colon was 16.9%.

Take `Oc1c(O)c(Cl)c(Cl)c(Cl)c1Cl`: the growth is 31.1% in the experiment on MOLT-4 leukemia; 24.3% in the experiment with SR leukemia; 25.1% in the experiment with RPMI-8226 leukemia; -4.12% (active) in the experiment on OVCAR-8 ovarian; 77.7% with OVCAR-5 ovarian; 15.8% in the experiment on OVCAR-4 ovarian. The growth in the experiment on SK-OV-3 ovarian is 64%; with IGROV1 ovarian, -33.3% (active); in the experiment on OVCAR-3 ovarian, -11.7% (active); in the experiment on HS 578T breast, 34.8%; with NCI/ADR-RES ovarian it was 11.7%; in the experiment with T-47D breast, 15.1%. Besides, the growth with BT-549 breast is 52.5%; with MDA-MB-435 melanoma, 30.8%; with SW-620 colon, 28%; with MCF7 breast, 13.5%; in the experiment with HCT-116 colon, 16.4%; with HCC-2998 colon, 72.8%. In the experiment with KM12 colon, the growth is 30.4%.

With `COC(=O)C12CC(NC(=O)c3csc([C@@H](C[C@H](C(C)C)N(C)C(=O)[C@@H](NC(=O)[C@H]4CCCCN4C)C4CC4)OC(C)=O)n3)(C1)C2`, the growth in the experiment with MOLT-4 leukemia was 15.9%; in the experiment with SR leukemia it was 17.5%; with RPMI-8226 leukemia, 22.9%; in the experiment on OVCAR-8 ovarian, 19.3%; with OVCAR-5 ovarian, 35.7%; in the experiment on OVCAR-4 ovarian, 43.5%. In addition, the growth with SK-OV-3 ovarian was 3% (active); in the experiment on IGROV1 ovarian, 29.5%; in the experiment with OVCAR-3 ovarian, -25.2% (active); with HS 578T breast it was 33.1%; in the experiment on NCI/ADR-RES ovarian it was 43.7%; in the experiment on T-47D breast it was 43.4%. In addition, the growth in the experiment on BT-549 breast is -10.9% (active); with MDA-MB-435 melanoma, -40.9% (active); in the experiment on SW-620 colon, 25.4%; in the experiment with MCF7 breast it was 19.2%; in the experiment with HCT-116 colon it was 1.78% (active); in the experiment on HCC-2998 colon, 21.8%. In addition, the growth in the experiment on KM12 colon was 1.43% (active).

For the molecule `O[C@H](CN1CC1)[C@@H](O)CN1CC1`, the growth is 32.8% in the experiment on MOLT-4 leukemia; 16.9% in the experiment on SR leukemia; 88% in the experiment with RPMI-8226 leukemia; 55% with OVCAR-8 ovarian; 103% in the experiment with OVCAR-5 ovarian; 93.1% with OVCAR-4 ovarian. The growth with SK-OV-3 ovarian was 49.5%; in the experiment on IGROV1 ovarian, 93.9%; in the experiment with OVCAR-3 ovarian, 101%; in the experiment on HS 578T breast, 97.1%; in the experiment on NCI/ADR-RES ovarian it was 56.3%; in the experiment on T-47D breast, 48%. Besides, the growth is 81.9% in the experiment with BT-549 breast; 78.3% in the experiment with MDA-MB-435 melanoma; 64.4% in the experiment on SW-620 colon; 41.7% in the experiment on MCF7 breast; 66.3% in the experiment on HCT-116 colon; 97% in the experiment with HCC-2998 colon. Further, in the experiment on KM12 colon, the growth is 91.5%.

As for `O=C(CC1(O)C(=O)N(Cc2ccccc2)c2ccc(F)cc21)c1ccc(C(=O)NCC2CCC3(CC2)OOC2(CCCCC2)OO3)cc1` (configuration not stated), the growth in the experiment on MOLT-4 leukemia was -48.9% (active); in the experiment on SR leukemia, -44.8% (active); in the experiment with RPMI-8226 leukemia, -29.7% (active); with OVCAR-8 ovarian, -30.5% (active); in the experiment with OVCAR-5 ovarian, 4.61% (active); with OVCAR-4 ovarian it was -32.4% (active). The growth was 41.1% in the experiment with SK-OV-3 ovarian; -38.1% (active) in the experiment on IGROV1 ovarian; -76.9% (active) with OVCAR-3 ovarian; -9.82% (active) in the experiment on HS 578T breast; -48.6% (active) with NCI/ADR-RES ovarian; -53.9% (active) in the experiment with T-47D breast. Further, the growth in the experiment on BT-549 breast is -19.7% (active); with MDA-MB-435 melanoma, -80.7% (active); in the experiment on SW-620 colon it was -62.3% (active); in the experiment with MCF7 breast, 7.64% (active); in the experiment on HCT-116 colon, 4.47% (active); in the experiment with HCC-2998 colon, 44.9%. Also, the growth in the experiment with KM12 colon is -68.1% (active).

`C/C(=C\c1ccn(-c2ccc(N)cc2)n1)[C@@H]1C[C@@H]2O[C@]2(C)CCC[C@H](C)[C@H](O)[C@@H](C)C(=O)C(C)(C)[C@@H](O)CC(=O)O1`: the growth was 13.3% in the experiment with MOLT-4 leukemia; 19% in the experiment with SR leukemia; 15.6% in the experiment on RPMI-8226 leukemia; 29.5% with OVCAR-8 ovarian; 32.9% with OVCAR-5 ovarian; 67.4% in the experiment with OVCAR-4 ovarian. Also, the growth in the experiment with SK-OV-3 ovarian was 45.1%; in the experiment with IGROV1 ovarian, 40.3%; in the experiment with OVCAR-3 ovarian, 2% (active); in the experiment on HS 578T breast, 17.8%; in the experiment with NCI/ADR-RES ovarian, -2.72% (active); with T-47D breast, 42.7%. Further, the growth in the experiment on BT-549 breast is 26.9%; in the experiment with MDA-MB-435 melanoma it was -33.6% (active); in the experiment on SW-620 colon, 38.3%; in the experiment with MCF7 breast, 19.1%; with HCT-116 colon, 10.4%; in the experiment with HCC-2998 colon, -0.702% (active). Besides, the growth with KM12 colon is 15%.
